# Reference: publication PMC7819943, “Rice protein-binding microarrays: a tool to detect cis-acting elements near promoter regions in rice”
# In all, about 35,000 sequences were measured (“fluorescence intensity (a.u.)”: median about 10,000, highest 2% from about 52,000 on). The list comes from a sample in which the highest values are over-represented; it also holds similar and randomly drawn sequences.
# Molecular target: T1, OsWOX13 (Oryza sativa, UniProt Q5QMM3 1-267)
# T1 sequence: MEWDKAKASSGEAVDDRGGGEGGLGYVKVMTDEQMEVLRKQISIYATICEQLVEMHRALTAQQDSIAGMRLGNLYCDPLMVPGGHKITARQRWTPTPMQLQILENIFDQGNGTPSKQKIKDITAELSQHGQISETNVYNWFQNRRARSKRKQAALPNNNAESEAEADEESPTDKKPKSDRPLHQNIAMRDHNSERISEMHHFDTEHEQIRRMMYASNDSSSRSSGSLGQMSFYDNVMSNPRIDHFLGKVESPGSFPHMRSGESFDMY
# Assay: protein-binding microarray (RPBM); PBS, 2% BSA, 51.3 ng/ul salmon testes DNA, 50 uM zinc acetate, 200 nM TF, 25 C, 1 h; high values mean tight binding
# Details: protein: recombinant; tags: N-terminal polyhistidine and DsRed monomer fusion (pET32a); label: CyDye5-dUTP incorporated in the synthesized complementary strand; 3' TTTTT single-stranded linker to array surface; dsDNA, one strand shown
# In short: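 Ni–NTA purification followed expression in E. coli BL21-CodonPlus of transcription factors fused N-terminally to a polyhistidine tag and DsRed. At 200 nM in PBS with 2% BSA, salmon testes DNA and 50 µM zinc acetate, the protein was incubated for 1 h at 25 °C with a custom Agilent array that had been primer-extended with Cy5-dUTP and blocked with 2% BSA. After washing, the array was read on an Axon 4000B scanner. The binding signal is per-feature fluorescence intensity in arbitrary units.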
row,Sequence,binding signal
1,AAACCTATGACAATCAACCTTTTGACTGTCATACTAGCTCCGGAGTCACCTAGTGCAG,9360 fluorescence intensity (a.u.)
2,ACATGATAGACTAATGAGTAGATTGTTGTCCTAATTAGCTCGGAGTCACCTAGTGCAG,54100 fluorescence intensity (a.u.)
3,TTCATATAATTTATAAGGGACATAATGTAATCACCCTATACGGAGTCACCTAGTGCAG,10300 fluorescence intensity (a.u.)
4,ACGTTATTAATTACTTAGTACTACTATGAGTTAACTATGGCGGAGTCACCTAGTGCAG,18500 fluorescence intensity (a.u.)
5,TTTGGATTGATCATGGTCATTTGTACTTTTGTAGTCTTTACGGAGTCACCTAGTGCAG,21500 fluorescence intensity (a.u.)
6,CAAACTAGATTTGTTGCTAAATTGAATTGTTATGTCATTACGGAGTCACCTAGTGCAG,22800 fluorescence intensity (a.u.)
7,TCGGTATTGTGATTGAGGGGTAAGAGTAAGTTTCGGCCACCGGAGTCACCTAGTGCAG,18700 fluorescence intensity (a.u.)
8,CTAAGCTGTGATTTCTTTTCTTTATGTCACCACCTCCAAACGGAGTCACCTAGTGCAG,3460 fluorescence intensity (a.u.)
9,ATTTAATTTAATTTAATTGTTCCTCCTCTTCTTCTTCTCTCGGAGTCACCTAGTGCAG,41000 fluorescence intensity (a.u.)
10,TGATGGATTAATATATGATTAATTAAGTATTAGCTTAAACCGGAGTCACCTAGTGCAG,13200 fluorescence intensity (a.u.)
11,GCAATCAATCAATCAATCATATATCCATATCAAATTAAGCCGGAGTCACCTAGTGCAG,61800 fluorescence intensity (a.u.)
12,CTTTGACAGATTGGTGGGAGATAAGAGAAATGAGGAGGTGCGGAGTCACCTAGTGCAG,51900 fluorescence intensity (a.u.)
13,ACAACAACAGCTTTGATCAATCAATCCATCAACTCAGGTTCGGAGTCACCTAGTGCAG,11400 fluorescence intensity (a.u.)
14,TTTAATCACAAGCAAATCAATTAACTCATCCATACTCATCCGGAGTCACCTAGTGCAG,24200 fluorescence intensity (a.u.)
15,CAATCATTGATTGTTACTTTGTTAGTAATTGGTTAGTATACGGAGTCACCTAGTGCAG,30100 fluorescence intensity (a.u.)
16,GGCTATTAGATTGGTTATAAATGAATTGGAGCCAATAGTGCGGAGTCACCTAGTGCAG,39100 fluorescence intensity (a.u.)
17,TGCTTTATTATTTGATTGATTGATCACTTGTTGGATGGGACGGAGTCACCTAGTGCAG,64200 fluorescence intensity (a.u.)
18,TTTCTTAATTGTATTTCTATATGGACTTGATACCCTTCTTCGGAGTCACCTAGTGCAG,18900 fluorescence intensity (a.u.)
19,CTCGAGGTCAAATCTTGATTAATTATGCTAATTAACGCGACGGAGTCACCTAGTGCAG,16800 fluorescence intensity (a.u.)
20,CAACTGATTTTATCACGTTCTAAAATATGCCATCATCTTTCGGAGTCACCTAGTGCAG,12300 fluorescence intensity (a.u.)
21,CAATTAATTGCTTATCCGTGGCCTTGATCAATTACTGTGCCGGAGTCACCTAGTGCAG,56600 fluorescence intensity (a.u.)

row,Sequence,binding signal
1,TCAGTAACATTATTGGTTAAATTTTAAATTTTGAATAGGCCGGAGTCACCTAGTGCAG,5870 fluorescence intensity (a.u.)
2,ACAGAGAGAGGTAGGTGATTGATAATAAGAAAGAAGGGAACGGAGTCACCTAGTGCAG,13000 fluorescence intensity (a.u.)
3,TAACGGATTGATACATCTGGTTACAAATGTGCACTACATACGGAGTCACCTAGTGCAG,3880 fluorescence intensity (a.u.)
4,CTATAATTTGTAGATGATGTAGTATAATTATATTTAATCACGGAGTCACCTAGTGCAG,37300 fluorescence intensity (a.u.)
5,TCAAATACTGCTGATTATACATACCCACATGTGTTGAATGCGGAGTCACCTAGTGCAG,3580 fluorescence intensity (a.u.)
6,TCGAACAGGCCCTTAATTATCTGAGCTATCCTGCATGCTTCGGAGTCACCTAGTGCAG,8320 fluorescence intensity (a.u.)
7,CGCGTGTGGTGATTGGCTGGCTCTTTGCCTCATCATGGGCCGGAGTCACCTAGTGCAG,34100 fluorescence intensity (a.u.)
8,TGTGATTTATATCGTGGAAGATGATGGCTTGGCGGTATAGCGGAGTCACCTAGTGCAG,36300 fluorescence intensity (a.u.)
9,GAAATAATTAATCAATTAACGCTGATGTGTGAGCTGCGTACGGAGTCACCTAGTGCAG,53800 fluorescence intensity (a.u.)
10,AGGTGTTGATTTTGGGTGGCGGGCCCAATCGGATAGGCCACGGAGTCACCTAGTGCAG,3770 fluorescence intensity (a.u.)
11,AGATAGATTAATATATGATAAATCACTAATATCAAATTTACGGAGTCACCTAGTGCAG,5780 fluorescence intensity (a.u.)
12,ATTTAACGTCATTTATAAACATATACTAGATACTAGTAATCGGAGTCACCTAGTGCAG,3890 fluorescence intensity (a.u.)
13,GTTTCAATGATTGGTTGTTCACCCAACCCAAGTACCCAGCCGGAGTCACCTAGTGCAG,57400 fluorescence intensity (a.u.)
14,TCGTGATTAGAATCTTAATCTCTAGCCTGTCTTTGCTTGCCGGAGTCACCTAGTGCAG,56200 fluorescence intensity (a.u.)
15,TTGCTATTTGTTGGTTTGATTTATTGCTACTGCAACAGATCGGAGTCACCTAGTGCAG,3880 fluorescence intensity (a.u.)
16,ATATTTGATTAGATCGGTAATGGATGGCTATAACGTATGCCGGAGTCACCTAGTGCAG,58500 fluorescence intensity (a.u.)
17,GCAGAAATGATTGCACTTCAATTATTGAGTAAAACAGATTCGGAGTCACCTAGTGCAG,30000 fluorescence intensity (a.u.)
18,TGAAAATTTTGTCGGAAATTTATCAGTGTATCAACTGTCTCGGAGTCACCTAGTGCAG,6470 fluorescence intensity (a.u.)
19,TTCTAATAATTTGATATTAGGTCATTCCCTAATATTCGTGCGGAGTCACCTAGTGCAG,25000 fluorescence intensity (a.u.)
20,CAAAATTGGCTCCTCACCCTTGTGCAGATGCAGCCTTCTTCGGAGTCACCTAGTGCAG,13700 fluorescence intensity (a.u.)
21,TTGACATCATCATTGACGTGATAGATATAGTATATTAGACCGGAGTCACCTAGTGCAG,17000 fluorescence intensity (a.u.)
